Hits are enriched below; roughly 4.3% of the tested compounds scored in any of these assays.
MITF act – MITF TRPM1 promoter activation in melanoma cells | actives 0.75% (n = 300,000) | AID 588334 | activation, % at 12.5 µM | SK-MEL-5 TRPM1-promoter luciferase, 24 h; % of positive control, neutral wells = 0;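 active = mean activation of at least 80% with every replicate also reaching 80%; inconclusive = mean reaches 80% but some replicate falls short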
Wnt act – activates Wnt/beta-catenin signaling in a reporter cell assay; activator, plate reader; activation, % at 9.35 µM; actives 1.2% (n = 300,000); AID 743398; in the data active = activation above about 30%, passing the limit was not always enough; inconclusive = no clear call, values can overlap the other calls
AF4-AF9 inh – inhibitors of human MLL-AF4/AF9 interaction; AID 651704; P42568; inhibition, % at 10 µM; AlphaScreen, biotin-AF4 peptide binding to FLAG-AF9; actives 0.47% (n = 350,000);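 active = every replicate reaching a set inhibition limit, whatever the replicate mean, cut at about 25% in these data; inconclusive = mean inhibition reaches that limit but some replicates miss it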
FGF22 binding – FGF22 (human) thermal shift binding; recombinant FGF22 thermal shift, SYPRO orange fluorescence; percent of sucrose octasulfate shift, DMSO zero; AID 651658; actives 1.5% (n = 340,000); Q9HCT0; activity (Tm shift, normalised), % at 9.99 µM;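 active = mean Tm shift, scaled 0 neutral to 100 positive control, at about 1.3% or above, every replicate too, limit read from the data; inconclusive = no clear call, values can overlap the other calls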
Target sequence (Q9HCT0 whole entry, looked up): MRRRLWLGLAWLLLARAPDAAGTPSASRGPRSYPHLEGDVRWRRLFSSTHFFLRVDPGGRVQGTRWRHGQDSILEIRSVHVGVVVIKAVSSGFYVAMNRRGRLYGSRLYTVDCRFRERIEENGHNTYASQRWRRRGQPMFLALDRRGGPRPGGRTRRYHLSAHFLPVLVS
esBAF inh – blocks esBAF chromatin remodeling in mouse ES cells; actives 2% (n = 350,000); reporter increase, % at 12.5 µM; Bmi1-luciferase knock-in reporter, 24 h; 100% = twice the neutral-well signal; in the data active = activation above about 40%; inconclusive = no clear call, values can overlap the other calls;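 also: a rise in the Bmi1 reporter signal indicates esBAF inhibition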
SMARCA2 act – SMARCA2 function activation, primary screen. MG213 cells, MMTV-luciferase reporter, dexamethasone, overnight. activation, % at 9.1 µM. actives 1% (n = 370,000); in the data active = activation above about 7.8%
Numbers stand for hits; 0 = inactive; ? = inconclusive; - = no result shown.

SMILES	MITF act	Wnt act	AF4-AF9 inh	FGF22 binding	esBAF inh	SMARCA2 act
CC(C)NC(=O)N(C)C[C@H]1Oc2c(NC(=O)Nc3ccc4c(c3)OCO4)cccc2C(=O)N([C@@H](C)CO)C[C@H]1C	-	-	-	0	0	-
Cn1nc2c(c1C(=O)N1CCCC(C(=O)c3cc(F)ccc3F)C1)CCCC2 (stereo unspecified)	0	0	0	43	-	0
CCc1noc(C)c1C(=O)NCCc1ccccc1	0	34	0	0	-	0
CCCCCC1NC(=O)NC1CCCCCC(=O)O (stereo unspecified)	0	0	-	-	0	0
COc1ccc(-c2cc(C(=O)Nc3c(Cl)cc(Cl)cc3Cl)c3ccccc3n2)cc1OC	0	0	0	0	-	0
CC(=O)N1[C@@H]2c3cccc(=O)n3C[C@H]1[C@H](CO)[C@H]2C(=O)N[C@H](C)c1ccccc1	-	-	0	-	-	-
O=C(Cc1ccc2c(c1)OCCO2)N1CCN(S(=O)(=O)c2cccc(Cl)c2Cl)CC1	0	0	29.9	0	-	0
Cc1occc1C(=O)N/N=C/c1c[nH]c2ccccc12	0	0	0	0	50	-
COC1=C(Nc2ccc(O)cc2)C(=O)c2ccccc2C1=O	0	0	50.0	0	-	0
O=C1CCCC/C1=N\Nc1ccc(OCc2ccccc2)cc1	0	-	0	1.5	-	0
COC(=O)/C(C#N)=C/c1c(N2CCN(Cc3ccc4c(c3)OCO4)CC2)nc2c(C)cccn2c1=O	0	0	0	0	-	0
COc1ccc(CN=C2Nc3ccccc3CS2)cc1	-	-	-	-	61	0
CCN(C(=O)COC(=O)c1ccc(Cl)c(N)c1)C1CCS(=O)(=O)C1 (stereo unspecified)	0	0	0	43.1	0	0
C[C@@H]1CN([C@H](C)CO)C(=O)c2c(c3ccccc3n2C)-c2ccccc2CO[C@H]1CN(C)C(=O)N[C@H](C)c1ccccc1	-	-	-	-	0	-
CC1CCN(C(=O)CN2C(=O)c3ccccc3S2(=O)=O)CC1	0	48	-	-	0	0
CCOC(=O)Cc1cc(=O)n2[nH]c(-c3ccccc3)cc2n1	0	0	-	-	0	-
CCOC(=O)Cc1csc(NC(=O)/C=C/c2ccc(Br)o2)n1	0	0	33	0	-	0
COc1ccc(Oc2ccc(/C=N/NC(=O)c3cccnc3)cc2[N+](=O)[O-])cc1	0	0	0	43	-	0
Cc1cc(C(=O)COc2ccccc2C(N)=O)c(C)n1C1CC1	0	39.5	0	0	-	0
Brc1ccc(C2=Nc3ccccc3C(c3ccncc3)=NN2)cc1	0	0	0	0	-	0
C[C@@H]1CN([C@@H](C)CO)C(=O)c2cc(C#CC3CCCCC3)cnc2O[C@@H]1CN(C)C(=O)c1ccncc1	-	-	0	0	0	-
CCCNC(=O)N1CC2(CN(C(=O)Nc3cccc(F)c3)C2)c2c(n(C)c3cc(OC)ccc23)[C@@H]1CO	-	-	0	0	-	-
O=[N+]([O-])c1ccc(NN=C(C2CC2)C2CC2)c([N+](=O)[O-])c1	-	0	0	0	0	0
CCN1CCCc2cc(CN(CCN3CCOCC3)C(=S)Nc3ccc(OC)cc3)ccc21	0	0	0	0	0	0
COc1ccc(C=C(C(=O)O)c2ccc(OC)cc2)cc1	0	0	0	0	52.1	0
SMILES	MITF act	Wnt act	AF4-AF9 inh	FGF22 binding	esBAF inh	SMARCA2 act
COc1cc(OC)c(C(=O)NCc2ccco2)cc1OC	-	0	0	0	0	0
CCCC(=O)Nc1ccc2c(c1)C(=O)N(C)C[C@H](OC)[C@H](C)CN(CC1CCCC1)[C@H](C)CO2	-	-	0	0	0	-
CCCC#Cc1ccc([C@@H]2[C@@H](CO)N3CCCCN(S(=O)(=O)c4ccccc4C)C[C@@H]23)cc1	-	-	0	0	-	-
CC(=O)Oc1ccc(N(C(C)=O)S(=O)(=O)c2ccccc2)c2ccccc12	-	0	0	0	0	0
COc1ccc(Br)cc1/C=C/c1ccc2cccc(O)c2n1	0	0	0	0	0	0
CSCC[C@@H](C(=O)O)N1Cc2ccccc2C1=O	0	0	0	0	0	0
O=C(C[C@H]1CC[C@H](NC(=O)c2cccc(F)c2)[C@H](CO)O1)Nc1nccs1	-	-	0	0	0	-
O=C(O)CCCn1cc(NC(=O)COc2ccc([N+](=O)[O-])cc2)cn1	0	-	0	43	-	0
COc1ccc(CNS(=O)(=O)c2ccccc2Br)c(OC)c1	-	0	0	0	-	0
COc1ccc(C(=O)N2C[C@@H]3[C@H](c4ccccc42)[C@@H](CO)N3C(=O)c2ccc(F)cc2)cc1	-	-	0	-	0	-
COc1ccc2cc(-c3ccccc3F)ncc2c1	0	38.4	0	0	0	0
Cc1ccc(C(=O)Nc2ccc(N3CCCC3)cc2)cc1	0	0	0	0	44	0
Cc1cccc(OCc2nc3ccccc3n2C)c1	-	0	0	0	64	0
O=C(NCC1COc2ccccc2O1)c1ccc(Br)s1 (stereo unspecified)	0	0	0	0	42	0
Cc1ccc(-c2nc(-c3ccncc3)no2)cc1	0	33.2	0	0	0	0
Cc1ccc2nc(N3C(=O)C(O)=C(C(=O)c4cc5ccccc5o4)C3c3cccs3)sc2c1 (stereo unspecified)	0	-	-	-	45	-
Cn1cccc1C(=O)N/N=C/c1c(Cl)cccc1Cl	92.1	0	0	0	0	0
C[C@H](CO)N1C[C@H](C)[C@H](CN(C)Cc2ccc(C(=O)O)cc2)Oc2ccc(N(C)C)cc2C1=O	-	-	-	-	0	-
COc1ccc(/C(C)=N/NC(=O)c2ccccc2N)cc1	0	0	0	0	0	7.9
COc1ccc(NC(=O)c2ccccc2O)c(OC)c1	0	0	0	0	53	0
CC(C)CC#Cc1cnc2c(c1)C(=O)N([C@@H](C)CO)C[C@H](C)[C@H](CN(C)Cc1ccccn1)O2	-	-	0	0	0	-
O=S(=O)(c1ccc(F)cc1)N1CCCCN2[C@@H](CO)[C@H](c3ccc(C#CC4CCCC4)cc3)[C@@H]2C1	-	-	0	0	-	-
O=C(C[C@H]1C[C@H]2c3cc(NC(=O)NC4CCCC4)ccc3O[C@H]2[C@H](CO)O1)NCc1ccc2c(c1)OCO2	-	-	0	0	0	-
CO[C@H]1CN(C)C(=O)c2ccc(NC(C)=O)cc2OC[C@H](C)N(C(=O)CC2CC2)C[C@H]1C	-	-	0	-	0	-
CN(C)c1ccc(Nc2nc(N)c([N+](=O)[O-])c(N3CCOCC3)n2)cc1	0	0	30.2	0	-	0
SMILES	MITF act	Wnt act	AF4-AF9 inh	FGF22 binding	esBAF inh	SMARCA2 act
C[C@@H]1CN([C@@H](C)CO)C(=O)c2ccccc2-c2ccccc2CO[C@@H]1CN(C)Cc1ccncc1	-	-	0	0	0	-
CCN1CCSc2ccc(C(=O)NCc3ccccc3C)cc21	0	0	49.0	0	0	0
CCCCCC(=O)NC(=S)Nc1cccc(C(C)=O)c1	0	0	0	44	0	0
CCN(CC)c1ccc2cc(C(=O)Nc3ccccn3)c(=O)oc2c1	0	0	-	-	49	0
COc1cc(N=CC2=C(O)c3ccccc3C2=O)cc(OC)c1	0	0	0	0	43	0
Cc1ccc(NC(=O)NCCN2CCCCC2)cc1Cl	0	0	26	0	0	0
CC(C)NC(=O)Nc1ccc2c(c1)C(=O)N([C@@H](C)CO)C[C@@H](C)[C@@H](CN(C)C(=O)CCCN(C)C)OCCCC[C@@H](C)O2	-	-	0	0	-	-
O=C(Nc1ccc2ccccc2n1)c1ccccc1Cl	0	36.1	0	0	0	0
O=C(c1ccccc1)N1N=C(C(F)(F)F)CC1(O)c1ccccc1 (stereo unspecified)	0	0	0	0	0	0

High-throughput results deposited in PubChem by several laboratories.
